Screens as filed in PubChem BioAssay.
FAS-TE inh – FAS thioesterase domain inhibitors, primary screen, biochemical, fluorescence intensity, uHTS | Fatty acid synthase (Homo sapiens), P49327 | recombinant FAS-TE, OMFH fluorogenic substrate, fluorescence endpoint | inhibition, % at 15 µM | hit rate 0.67% among 360,000;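 active = compounds whose normalised, plate-corrected inhibition of enzyme fluorescence in the single-dose primary screen is 50% or more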;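 note: 0% = DMSO with enzyme and 100% = substrate without enzyme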
MPTP inh – mitochondrial permeability transition pore inhibitors, primary screen, biochemical, isolated mouse mitochondria, absorbance; Ca2+ swelling absorbance, 30 min; inhibition, % at 10 µM; hit rate 1.4% among 360,000; AID 602449, 2012;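 active = inhibition of 50% or more, scaled per plate between neutral and stimulator controls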;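 note: 0% = DMSO wells given calcium and 100% = 1 mM EGTA wells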
rCAG RNA binder – binders of r(CAG) RNA repeats, primary screen, biochemical, fluorescence; r(CAG) RNA repeat, TO-PRO-1 dye displacement fluorescence; inhibition, % at 3 µM; hit rate 1.3% among 370,000; AID 651821, 2012;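 active = inhibition above the plate cutoff, the mean of all test compounds on that plate plus 3 SD, cut at about 35% in these data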;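 note: 0% = DMSO alone and 100% = 100 µM mitoxantrone as full dye displacement; higher means more dye released from RNA so lower well fluorescence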
GRIN3A LBD mod – binders of NR3A ligand-binding domain, primary screen, biophysical, differential scanning fluorimetry, uHTS; hit rate 2.5% among 340,000; Tm shift relative to glycine control, % at 25 µM; Glutamate receptor ionotropic, NMDA 3A (GRIN3A) ligand-binding domain; AID 1259313, 2017; NR3A LBD differential scanning fluorimetry, Tm shift; 0% = protein alone, 100% = glycine-bound protein;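 active = melting temperature shift of at least 10% of the positive control shift, at one fixed dose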
Myeloid diff MLP – induction of myeloid progenitor differentiation, primary screen, cell-based, flow cytometry, MLPCN library; ER-HoxA9 myeloid progenitors, lysozyme-GFP differentiation; calls only at 10 µM; hit rate 1% among 360,000; AID 624256, 2012;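 active = normalized GFP-positive differentiation at or above the plate's own cutoff, the solvent-only control mean plus 3 SD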;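 note: cells exposed to compound for four days before flow analysis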
Active calls of the source: *; i = inactive; x = no result shown; + = active, no number. Sampled rows, rich in hits. Any-hit rate of the full collection: about 5.7%.

SMILES	FAS-TE inh	MPTP inh	rCAG RNA binder	GRIN3A LBD mod	Myeloid diff MLP
Cc1ccc(NC2=C(NC(=O)c3ccccc3)C(=O)c3ccccc3C2=O)cc1Cl	27	6	2	20*	i
FC(F)(F)c1cnc(COc2ccc(Cl)cc2Cl)c(Cl)c1	30	1	2	15*	i
COc1ccccc1CCn1cnc(-c2ccc(F)cc2F)c1CC(C)C	x	x	0	x	x
COc1ccccc1C(=O)Nc1sc2c(c1C(N)=O)CCCC2	-2	-2	15	35*	i
COc1cc(/C=N/NC(=O)C2COc3ccccc3O2)ccc1O (stereo not given)	-3	1	-2	-2	i
CC(C)C[C@H]1CN(CCCC[C@@H]2CNC(=O)C(=O)N2CC2CCCCC2)C(=O)C(=O)N1CC1CCCCC1	18	0	-3	x	i
CCCCOc1cc(C)nc(NCc2ccccc2)n1	17	5	1	2	i
COc1ccc(CCNC(=O)Cc2c(Cl)cccc2Cl)cc1	-3	0	-3	-2	i
C/C(=N/NS(=O)(=O)c1ccc(C)cc1)c1cccc(NC(=O)c2cccc(Cl)c2)c1	21	0	18	14*	i
CCN1C(=O)[C@H]2[C@@H](c3ccc(-c4ccc(Cl)c(Cl)c4)cc3)N[C@@](CC(C)C)(C(=O)OC)[C@H]2C1=O	42	1	5	2	i
O=C(N/N=C/c1ccc(Br)cc1)c1ccc(Br)o1	0	1	6	19*	i
COc1cccc(C(=O)N[C@H](C(=O)N2CCC[C@H]2C(=O)NCc2ccccc2)C(C)C)c1	x	x	0	x	x
Cc1ccc(S(=O)(=O)N(CC(=O)c2ccccc2)C(=O)N2CCN(C)CC2)cc1	-7	-3	1	-3	i
Cn1ncc2c(N3CCN(c4ccccc4F)CC3)ncnc21	-2	-2	-5	2	i
O=S1(=O)c2ccc(N3CCSCC3)cc2Oc2ccccc2CN1Cc1cn(Cc2ccc(Cl)cc2)nn1	x	x	13	x	x
CC(C)CCNC(=O)C1(C)CCN1Cc1ccc2ccccc2c1 (stereo not given)	8	-1	-2	x	i
O=C(O)c1cccc(N/N=C/c2sc(N3CCOCC3)nc2-c2ccccc2)c1	-1	-1	26	14*	i
COc1cccc(C(=O)Nc2ccc3c(c2)C(=O)c2ccccc2C3=O)c1	-6	3	2	16*	i
C/C(=N\Nc1ccc(C(F)(F)F)cc1[N+](=O)[O-])C1CC1	22	10	0	14*	i
O=C1CNC(=O)c2c(nc3n2CCC3)N1	-7	0	-1	11*	i
Cc1ccc(O)c(C(=O)c2cc(C#N)c(=O)n(-c3c(C)n(C)n(-c4ccccc4)c3=O)c2)c1	-12	-1	-12	0	+
O=C(O)Cc1csc2ccccc12	-3	-2	2	2	i
C/C(=N/Nc1ccnc2cc(Cl)ccc12)c1ccc(O)cc1	0	12	12	14*	i
O=C1C(=Cc2cccn2-c2ccccc2)C(=O)c2ccccc21	-10	0	13	3	i
COc1ccc([C@@H]2[C@@H]3C(=O)N(C(C)(C)C)C(=O)[C@@H]3[C@]3(Cc4ccccc4)C(=O)N(c4cccc(C)c4)C(=O)N23)cc1	29	-1	1	0	i
SMILES	FAS-TE inh	MPTP inh	rCAG RNA binder	GRIN3A LBD mod	Myeloid diff MLP
O=C(CCCCC(=O)NN=Cc1ccccc1O)NN=Cc1ccccc1O	0	1	3	35*	i
C=CCn1c(Cc2cccs2)nnc1SCC(=O)Nc1cccc2ccccc12	x	x	2	x	x
C[C@H](CO)N1C[C@H](C)[C@@H](CN(C)Cc2ccc(Oc3ccccc3)cc2)Oc2c(NS(=O)(=O)c3cn(C)cn3)cccc2C1=O	-8	0	-1	-1	i
Cc1cc(C)cc(NS(=O)(=O)c2ccc3[nH]cc(C(=O)N4CCc5ccccc54)c(=O)c3c2)c1	6	-2	20	13*	i
CN(Cc1nccn1C)C(=O)c1cc(COc2cccc(C(F)(F)F)c2)on1	-4	-1	-7	-3	i
Oc1ccc(/C=N/N2CCN(C3c4ccccc4-c4ccccc43)CC2)c(O)c1	25	3	10	11*	i
Cn1cccc1-c1nc2ccc(NC(=O)c3ccc([N+](=O)[O-])cc3)cc2[nH]1	3	4	12	27*	i
CN(Cc1c(C(=O)N/N=C/c2ccccc2)nnn1-c1nonc1N)c1ccccc1	15	0	2	19*	i
